NTMT1 inhibitor = Primary qHTS for Inhibitors of N-terminal methyltransferase 1 (NTMT1): MTaseGlo Assay; N-terminal Xaa-Pro-Lys N-methyltransferase 1 (Homo sapiens), Q9BV86; NTMT1 MTase-Glo SAH luminescence, purified enzyme; Potency, µM (series often up to 114 µM), hits mostly inhibitors; 59,000 tested, 2.5% active; also: nearly all actives have a fitted effect of over 65% in size
Target sequence (Q9BV86 whole entry, looked up): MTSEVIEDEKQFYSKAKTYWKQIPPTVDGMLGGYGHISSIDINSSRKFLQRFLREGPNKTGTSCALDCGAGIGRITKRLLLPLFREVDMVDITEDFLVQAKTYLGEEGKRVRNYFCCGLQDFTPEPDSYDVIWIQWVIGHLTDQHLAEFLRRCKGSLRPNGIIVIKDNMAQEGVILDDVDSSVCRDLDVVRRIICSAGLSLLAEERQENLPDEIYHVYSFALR
p53null 39C kill = qHTS Screen for Compounds that Selectively Target Cancer Cells with p53 Mutations: Cytotoxicity of p53 Null Cells at the Nonpermissive Temperature; H1299 p53-null (neo) cells, 39C, ATPlite viability, 24 h; Potency, µM (doses to about 46.1 µM), usual class: cytotoxic; 55,000 tested, 0.97% active; also: nearly all actives have a fitted effect of over 50% in size
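Cells seeded at 600/well, 37C overnight. Compound added (up to 46 uM), plates shifted to 39C for 24 hr. ATPlite added, luminescence read after 20 min at room temperature.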
p53null 32C tox = qHTS Screen for Compounds that Selectively Target Cancer Cells with p53 Mutations: Cytotoxicity of p53 Null Cells at the Permissive Temperature. H1299-neo p53 null cells, ATP luminescence, 24 h, 32C. Potency, µM (top dose mostly 46.1 µM), actives largely listed as cytotoxic. 55,000 tested, 0.62% active. AID 903, 2007; also: nearly all actives have a fitted effect of over 55% in size
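We seeded p53-null H1299-neo cells, incubated them overnight at 37C, and added compounds across a range up to 46 uM. After 24 hours at 32C, ATP reagent was applied for 20 min at room temperature and luminescence recorded.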
OvCa metastasis = Primary qHTS assay for Inhibitors of ovarian cancer metastasis using an organotypic tumor microenvironment (TME) model; SKOV3ip1-GFP adhesion/invasion on 3D omental model, fluorescence; Potency, µM (series often up to 45.8 µM), most hits filed as inhibitors; 46,000 tested, 0.1% active; also: nearly all actives have a fitted effect of over 65% in size
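Adhesion/invasion was scored as fixed GFP-labeled SKOV3ip1 cell counts (488/509 nm), normalized to DMSO and tomatine controls. Cancer cells in serum-free medium, with four compound doses (0.36-46 umol/L), sat 2 hr at RT then 16 hr at 37 C on a 48 hr fibroblast/mesothelial/ECM culture.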
FH mod = Identification of activators of human fumarate hydratase by quantitative high-throughput screening | Fumarate hydratase, mitochondrial (Homo sapiens), P07954 | FH coupled MDH/diaphorase resazurin fluorescence, 15 min | Potency, µM (highest dose often 79.9 µM), most hits filed as inhibitors | 54,000 tested, 0.22% active | AID 1347055, 2019; also: the screen sought activators but most active calls are inhibition curves; nearly all actives have a fitted effect of over 45% in size
Target sequence (P07954 whole entry, looked up): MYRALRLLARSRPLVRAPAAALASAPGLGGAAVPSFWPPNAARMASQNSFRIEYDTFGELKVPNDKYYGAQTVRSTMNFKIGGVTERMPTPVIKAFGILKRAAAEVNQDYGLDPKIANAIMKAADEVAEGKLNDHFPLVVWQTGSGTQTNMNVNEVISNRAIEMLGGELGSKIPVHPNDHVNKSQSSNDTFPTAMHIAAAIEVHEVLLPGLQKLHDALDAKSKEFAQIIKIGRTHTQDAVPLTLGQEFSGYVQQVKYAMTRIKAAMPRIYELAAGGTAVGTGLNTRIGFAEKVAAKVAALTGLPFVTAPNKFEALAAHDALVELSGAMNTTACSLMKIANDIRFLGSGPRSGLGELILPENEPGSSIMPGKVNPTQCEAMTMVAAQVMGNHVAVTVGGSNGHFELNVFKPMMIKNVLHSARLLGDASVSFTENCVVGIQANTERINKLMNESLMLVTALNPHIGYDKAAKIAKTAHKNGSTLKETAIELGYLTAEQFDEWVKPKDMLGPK
Hits are given with their value; i = inactive; ? = inconclusive; nt = no result shown; ! = repeats disagree. The sample as a whole holds a higher share of hits than the screen did. Calls follow the shape of the dose curve; as a rule, active = well fitted curve in the direction sought with a large enough effect; inconclusive = small, poorly fitted or top-dose-only effect, or another doubt; inactive = no such curve, though single readings can be large; an effect the other way counts as inactive or inconclusive.

SMILES | NTMT1 inhibitor | p53null 39C kill | p53null 32C tox | OvCa metastasis | FH mod
CSc1nc(N)cc(Oc2ccc(-c3nc(Nc4cccc(C(F)(F)F)c4)n[nH]3)cc2)n1 | i | nt | nt | nt | ?
CC(=O)Nc1ccc(NC(=O)c2oc3ccc4c(c3c2C)C(=O)CC(C)(C)O4)cc1 | i | 3.16µM | 3.98µM | i | i
O=C(O[C@H]1[C@@H]2C=CO[C@@H](O[C@@H]3O[C@H](CO)[C@@H](O)[C@H](O)[C@H]3O)[C@@H]2[C@@]2(CO)O[C@@H]12)c1ccc(O)c(O)c1 | i | nt | nt | nt | i
Cc1ccc(S(=O)(=O)n2cc(C(=O)Nc3ccc(-c4ccccc4)cc3)c3ccccc32)cc1 | i | nt | nt | nt | nt
[2H]C([2H])(Nc1nc(-c2ccccc2C([2H])(C([2H])([2H])[2H])C([2H])([2H])[2H])ncc1C)c1ccc(-n2ccnn2)cc1 | i | nt | nt | nt | nt
COc1ccc(F)cc1S(=O)(=O)NCCc1csc(-c2ccc(Cl)cc2)n1 | i | 20µM | i | i | ?
O=C(O)c1ccc(NC(=O)c2cc3ccccc3o2)cc1 | i | ? | 13µM | i | i
CCCc1oc2ccc(NS(=O)(=O)c3ccc(OCC)cc3)cc2c1C(=O)OCC | i | 17.8µM | i | i | ?
CCc1ccccc1NC(=O)Cn1nc(-c2cc(C)ccc2C)c2c(c1=O)CCCC2 | 89.1µM | i | i | i | ?
Cc1ccc(NC(=O)/C=C/c2ccc(C)o2)c(C)c1 | nt | i | i | i | nt
CCOC(=O)c1ccc(NC(=O)c2oc3ccc4c(c3c2C)C(=O)CC(C)(CC)O4)cc1 (centres undefined) | i | 3.16µM | ? | i | i
Cc1c(P(=O)(c2ccccc2)c2ccccc2)c2ccccc2n1C | 79µM | nt | nt | nt | nt
Cc1ccc2cc(-c3c(C)ccc(C(=O)c4c(-c5ccccc5)n(C)n(-c5ccccc5)c4=O)c3N)ccc2n1 | ? | nt | nt | nt | i
COc1ccccc1-c1cc2nc(C)c(CCC(=O)NCc3cccc(Cl)c3)c(C)n2n1 | 89µM | i | i | i | ?
CCN(c1ccccc1)S(=O)(=O)c1nnc(NC(=O)c2ccco2)s1 | i | 1µM | ? | i | i
Cc1oc2ccc(O)c(CN(C)Cc3ccccc3)c2c1C(=O)Nc1cccc(C(F)(F)F)c1 | i | 22µM | i | i | ?
CCC[C@@H](NC(=O)[C@@H]1[C@H]2CCC[C@@H]2CN1C(=O)[C@@H](NC(=O)[C@@H](NC(=O)c1cnccn1)C1CCCCC1)C(C)(C)C)C(=O)C(=O)NC1CC1 | i | nt | nt | i | i
COc1ccccc1NC(=O)CSc1nnc(NC(=O)NC2CCCCC2)s1 | i | ? | ? | i | i
Cc1ccc(OCCn2c(CCNC(=O)c3cc([N+](=O)[O-])ccc3[N+](=O)[O-])nc3ccccc32)cc1 | i | nt | nt | nt | nt
Oc1ccc(C2CCN(c3ccnc4ccccc34)CC2)cc1O | 10µM! | nt | nt | i | i
Cc1ccc(S(=O)(=O)Nc2cc(F)c(F)cc2C(=O)Nc2nc(-c3ccccc3)cs2)cc1 | i | nt | nt | nt | nt
CC(C)COc1ccc(C(=O)Nc2nnc(S(=O)(=O)N(C)Cc3ccco3)s2)cc1 | i | 10µM | ? | i | i
Cc1cc(C)c(S(=O)(=O)Nc2ccc3oc4c(c3c2)CCCC4)cc1C | i | ? | i | i | ?
COc1ccc(OC)c(NC(=O)CSc2n[nH]c(-c3ccccc3Cl)n2)c1 | i | i | i | i | 7.9µM
Cc1oc2ccc(O)c(CN(C)Cc3ccccc3)c2c1C(=O)Nc1ccccc1 | i | ? | i | i | i
SMILES | NTMT1 inhibitor | p53null 39C kill | p53null 32C tox | OvCa metastasis | FH mod
Cc1ccc(-c2cc(C(=O)Nc3ccc(-n4cncn4)cc3)c3ccccc3n2)cc1C | i | nt | nt | nt | nt
COc1ccc(-c2nc3ccccc3n2Cc2ccc(C(C)C)cc2)cc1 | i | ? | i | i | ?
CCCS(=O)(=O)c1ncc(Cl)c(C(=O)N(Cc2ccccc2)Cc2ccco2)n1 | i | ? | 22µM | 2.2µM | i
COc1ccc(CN(CCN(C)C)c2ncccn2)cc1 | i | nt | nt | nt | i
Nc1ccc(O)c([N+](=O)[O-])c1 | 35µM | nt | nt | nt | ?
O=C(O)c1cc(-c2ccc(C(F)(F)F)cc2)nc2n[nH]c(-c3ccccc3)c12 | i | 16µM | ? | i | i
CC(=O)c1ccc(NC(=O)/C=C/c2ccc(C)o2)cc1 | nt | ? | 13µM | i | nt
C=CCN1C=CC(=C/C=C(/C#N)C(=O)OCC)C=C1 | nt | ? | 8.9µM | nt | nt
Cc1cnc(NC(=O)c2cc(Oc3cnc(C(=O)N(C)C)nc3)c3cc(C)oc3c2)cn1 | i | nt | nt | nt | nt
O=C(CSc1nnc(NC(=O)NC2CCCCC2)s1)Nc1ccccc1F | i | ? | 10µM | i | i
CC(=O)Nc1sc2c(c1-c1ccc3nonc3c1)CCNC2 | i | nt | nt | nt | nt
NC1CCCN(c2c(/C=C3\SC(=O)NC3=O)cccc2-c2ccccc2)C1 (centres undefined) | ? | nt | nt | nt | i
CCN(CC)C(=O)C1CCN(S(=O)(=O)c2ccc3c(c2)CCCN3C(C)=O)CC1 | i | 10µM | i | i | i
CCC(=O)Oc1ccc(/C=C(\C#N)c2nc3ccccc3[nH]2)cc1OC | 25.1µM | ? | i | i | i
FC(F)(F)c1cc(-c2ncn(/C=C\c3nnco3)n2)cc(C(F)(F)F)c1 | i | nt | nt | nt | i
Cc1ccc(OCCn2c(CCNC(=O)c3ccc([N+](=O)[O-])cc3)nc3ccccc32)cc1 | i | nt | nt | nt | nt
NC(=O)C1=CN(C2OC(COP(=O)(O)OP(=O)(O)OC[C@H]3O[C@@H](n4cnc5c(N)ncnc54)[C@H](OP(=O)(O)O)C3O)C(O)C2O)C=CC1 (some centres undefined) | nt | nt | nt | nt | i
COc1cc(/C=C(\C#N)c2nc3ccc(C)cc3[nH]2)ccc1OCc1ccc(C)cc1 | i | 12.6µM | ? | i | i
CC1=C2[N-][C@H]([C@H](CC(N)=O)[C@@]2(C)CCC(=O)NC[C@@H](C)OP(=O)([O-])O[C@H]2[C@@H](O)[C@@H](n3cnc4cc(C)c(C)cc43)O[C@@H]2CO)[C@]2(C)N=C(C(C)=C3N=C(C=C4N=C1[C@@H](CCC(N)=O)C4(C)C)[C@@H](CCC(N)=O)[C@]3(C)CC(N)=O)[C@@H](CCC(N)=O)[C@]2(C)CC(N)=O.O.[Co+2] | 50µM | nt | nt | nt | nt
O=C(Nc1ccn(Cc2ccc(O)cc2C(F)(F)F)n1)c1c(F)cccc1F | ? | nt | nt | nt | i
CC(C)(C)C1CCc2oc3ccc(NS(=O)(=O)c4ccc(C(=O)O)cc4)cc3c2C1 (centres undefined) | 50.1µM | ? | i | i | ?
Cc1ccc(S(=O)(=O)Nc2ccc(OC(F)(F)F)cc2C(=O)Nc2nc(-c3ccccc3)cs2)cc1 | i | nt | nt | nt | nt
NS(=O)(=O)Oc1ccc2c3c(c(=O)oc2c1)CCCCC3 | 28.2µM | nt | nt | nt | nt
COCn1c(-c2ccc(OC)cc2)nc2ccccc21 | nt | 11µM | 14µM | nt | nt
COC(=O)c1ccccc1NC(=O)c1oc2ccc3c(c2c1C)C(=O)CC(C)(C)O3 | i | i | i | i | i
CCC1=CC2CN(C1)Cc1c([nH]c3ccccc13)[C@@](C(=O)OC)(c1cc3c(cc1OC)N(C)[C@H]1[C@@](O)(C(=O)OC)[C@H](OC(C)=O)[C@]4(CC)C=CCN5CC[C@]31[C@@H]54)C2 (some centres undefined) | i | nt | nt | nt | i

Assay outcomes: PubChem BioAssay, National Center for Advancing Translational Sciences (NCATS)
